80 molecules from PubChem BioAssay AID651706 (NMMLSC, 2012) can be followed below.

Structures are written as SMILES. In all, about 2,300 compounds went through this assay and about 55 (2%) were called active.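 The calls were made as follows: active = share of green or green-and-red cells above 9 and 9% in run 1 or 4 and 3% in run 2; inactive = the rest, inconclusive results apart.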 These entries were drawn from the full list.

The assay can be described thus: differentiation of ER-HoxA9 arrested myeloid cells – cell-based, GFP/Mac1 flow cytometry, cherry pick 01, confirmation (AID 651706).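 As to differentiation response: plate controls were double positive share in DMSO wells for no effect and share in positive control wells for full effect.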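 As to double positive cells: share of live cells carrying both lysozyme GFP and MAC1 staining after four days.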 The conditions noted are these: ER-HoxA9 myeloid progenitors, stronger effect = higher value; differentiation response: GFP/Mac1 double-positive flow; double positive cells: measured here: percent double positive cells. (In general: Flow cytometry measures light scatter and fluorescence of single cells or particles in a stream.)
With `COc1ccccc1N1CCN(C(=O)c2cc(-c3ccc(Br)cc3)on2)CC1`, the differentiation response was 1.9% (inactive) and the double positive cells was determined as 1.65%.
As to `Cc1cc(C)c(S(=O)(=O)NCC2CCC(C(=O)NCc3ccc4c(c3)OCO4)CC2)c(C)c1` (stereo not given), the differentiation response is 3.7% (inactive) and the double positive cells was 1.35%.
In the case of `O=C(NCC1CCCCC1)NCC1CCCCC1`, the differentiation response is 0.8% (inactive) and the double positive cells was determined as 0.5%.
Turning to `COC(=O)CN(c1cccc(C(C)=O)c1)S(C)(=O)=O`, the differentiation response is 2.05% (inactive) and the double positive cells worked out at 1.5%.
Taken in the same sequence, the figures for `O=S(=O)(c1ccc(Br)cc1)c1nc(-c2ccccc2)oc1NCc1cccnc1` were 50.5% (inactive) and 50.2%.
On to `O=C(NC(=O)c1ccccc1)Nc1ccccc1O`, for which the differentiation response was 5.8% (inactive) and the double positive cells was determined as 0.95%.
For the molecule `Cn1c(CNC(=O)c2ccccc2F)nnc1SCc1ccc(F)cc1`, the differentiation response is 2.7% (inactive) and the double positive cells worked out at 1.1%.
For the molecule `O=C(CN1CCN(C2CCCCC2)CC1)Nc1ccccc1N1CCCCC1`, the differentiation response is 1.2% (inactive) and the double positive cells was 0.65%.
Regarding `O[C@H]1CN(Cc2cccs2)[C@@H](c2ccc(Cl)cc2)C[C@@H]1n1cc(C2CC2)nn1`, the differentiation response is 1.4% (inactive) and the double positive cells was 1.1%.
For `C=CCNc1nnc(SCC(=O)N2CCCCC2)c2ccccc12`, the differentiation response is 2.2% (inactive) and the double positive cells amounted to 1.55%.
Turning to `COc1ccc(-c2nnc(SCC(=O)c3cccs3)o2)c(OC)c1`, the differentiation response is 4.75% (inactive) and the double positive cells came out at 1.2%.
On to `CNC[C@H]1Oc2c(NC(=O)C3CCCCC3)cccc2C(=O)N([C@H](C)CO)C[C@@H]1C`, for which the differentiation response is 4.4% (inactive) and the double positive cells was determined as 3.95%.
With `CCOc1ccc(NC(=O)CSc2nc3c(c(=O)n2-c2ccccc2OC)SCC3)cc1`, the differentiation response was 2.25% (inactive) and the double positive cells was determined as 1.4%.
For the molecule `Cc1nn(-c2cc(Cl)ccc2N)c(=O)c2ccccc12`, the differentiation response was 1.3% (inactive) and the double positive cells came out at 1%.
Consider `Cc1ccc2c(c1)c1ncn(Cc3ccc(F)cc3)c(=O)c1n2C`, for which the differentiation response was 2% (inactive) and the double positive cells is 0.8%.
With `O=C(NCCN=C1NS(=O)(=O)c2ccccc21)c1ccc(S(=O)(=O)N2CCOCC2)cc1`, the differentiation response was 1.35% (inactive) and the double positive cells is 1.3%.
As to `CC1=C(C(N)=O)C(c2ccc3c(c2)OCO3)n2nc(-c3cccc(C)c3)nc2N1` (stereo not given), the differentiation response was 4.8% (inactive) and the double positive cells came to 5.05%.
For the molecule `Cc1cc(NC(=O)CSc2nc(C(C)C)nc3sc4c(c23)CCC(C)C4)no1` (stereo not given), the differentiation response is 1.5% (inactive) and the double positive cells worked out at 1.25%.
Consider `COc1cc(/C=C(\C#N)c2nc3ccccc3[nH]2)ccc1O`, for which the differentiation response is 20.1% (inactive) and the double positive cells is 1.25%.
Take `O=S(=O)(NCc1cccnc1)c1ccc(Cl)nc1`: the differentiation response was 1.35% (inactive) and the double positive cells worked out at 1.1%.
As for `Fc1cccc(Cl)c1CSc1ccc(-c2ccco2)nn1`, the differentiation response is 1.2% (inactive) and the double positive cells came out at 0.8%.
In the case of `CCc1c(C)sc(NC(=O)c2cccs2)c1C(N)=O`, the differentiation response was 7.25% (inactive) and the double positive cells was 5.9%.
As to `CC(CNc1ccc([N+](=O)[O-])cc1)NC(=O)c1ccccc1Br` (stereo not given), the differentiation response is 1.65% (inactive) and the double positive cells was 1%.
Turning to `Cc1nn(-c2ncccn2)c2c1C(=O)CC(C)(C)C2Br` (stereo not given), the differentiation response was 1% (inactive) and the double positive cells was 0.85%.
Take `CC(C)(C)OC(=O)CNC(=O)c1[nH]cnc1C(=O)N[C@@H](Cc1ccccc1)C(=O)OCc1ccccc1`: the differentiation response is 1.85% (inactive) and the double positive cells turned out to be 1.95%.
As for `Cc1ccc(Nc2cc(C)nc3c(C)ccc([N+](=O)[O-])c23)cc1`, the differentiation response is 11.4% (inactive) and the double positive cells amounted to 0.55%.
Turning to `CN(C(=O)CSc1nnc(C2CC2)n1C)C1CCCc2ccccc21` (stereo not given), the differentiation response was 2.6% (inactive) and the double positive cells turned out to be 2.05%.
Taken in the same sequence, the figures for `CCOC(=O)c1c(-c2cccc(C)c2)csc1NC(=O)c1c(-c2ccccc2)noc1C` were 0.75% (inactive) and 0.25%.
The matching figures for `Cc1ccc(OS(=O)Nc2cccc3nccnc23)cc1` (stereo not given): 1.6% (inactive) and 0.85%.
With `O=C(CN(c1ccccc1)S(=O)(=O)c1ccc(Cl)cc1)Nc1ccccc1C(=O)N1CCCC1`, the differentiation response was 2.2% (inactive) and the double positive cells was determined as 1.4%.
The matching figures for `O=C(CCCN1C(=O)CCC1=O)Nc1ccc(Cl)c(C(F)(F)F)c1`: 1.55% (inactive) and 1.1%.
As to `Cc1ccc(-c2nc(C#N)c(NCCCn3ccnc3)o2)cc1`, the differentiation response is 1.5% (inactive) and the double positive cells worked out at 1.1%.
Take `COc1cc(/C=C2/SC(=S)N(Cc3ccccc3)C2=O)cc(OC)c1O`: the differentiation response was 2.8% (inactive) and the double positive cells stood at 0.4%.
On to `CCC1CCCCN1CCCNC(=O)Cn1nc(-c2ccccc2)ccc1=O` (stereo not given), for which the differentiation response is 3.1% (inactive) and the double positive cells is 2.25%.
On to `CC1(C)CC(=O)C2=C(C1)Nc1cc(C(=O)c3ccccc3)ccc1NC2c1ccccn1` (stereo not given), for which the differentiation response was 1.95% (inactive) and the double positive cells stood at 1.65%.
Taken in the same sequence, the figures for `N#CC1=C(N)Oc2c(sc3ccccc23)C1c1ccco1` (stereo not given) were 50% (inactive) and 25%.
`CCOC(=O)c1c(-c2ccc(C)cc2)csc1/N=C(\C)C1=C(O)c2ccccc2C1=O`: the differentiation response was 12.2% (inactive) and the double positive cells was determined as 3.3%.
For `CC1CCCC(NC(=O)CN2CCN(Cc3ccc(Cl)cc3)C2=O)C1C` (stereo not given), the differentiation response is 4.75% (inactive) and the double positive cells amounted to 2.6%.
Take `CC(C)c1nc2ccc(C(=O)O)cc2[nH]1`: the differentiation response was 1.95% (inactive) and the double positive cells came out at 1.8%.
For `O=C(Nc1ccccc1N1CCN(c2ccccc2)CC1)c1cccc(F)c1`, the differentiation response is 0.9% (inactive) and the double positive cells worked out at 0.65%.
`CCN(CC)C(=O)CSC(Nc1cccc(F)c1)=C(C#N)C#N`: the differentiation response was 13.7% (inactive) and the double positive cells stood at 0.9%.
Turning to `CN(C(=O)c1cccc([N+](=O)[O-])c1)c1ccccc1C(=O)NCc1ccccc1`, the differentiation response was 1.65% (inactive) and the double positive cells amounted to 1.35%.
`COc1ccccc1CNC(=O)c1cc(-c2cc(Cl)ccc2C)n[nH]1`: the differentiation response was 0.15% (inactive) and the double positive cells is 0%.
The matching figures for `O=c1oc2ccccc2cc1-c1csc(Nc2ccc(O)cc2)n1`: 27.4% (inactive) and 12.5%.
The matching figures for `Cc1cccc(OCC(O)CN2CCN(CCN3C(=O)c4cccc5cccc(c45)C3=O)CC2)c1C` (stereo not given): 0.25% (inactive) and 0%.
Turning to `CC(C)CNC(=O)COC(=O)/C=C/c1ccccc1[N+](=O)[O-]`, the differentiation response was 1.45% (inactive) and the double positive cells worked out at 1.2%.
With `COCCCn1c(=O)/c(=C/c2ccccc2OC(C)C)s/c1=C(\C#N)C(=O)Nc1ccc(C(=O)O)cc1`, the differentiation response is 3.5% (inactive) and the double positive cells stood at 1.7%.
On to `COc1cccc(NC(=S)NCc2ccccn2)c1`, for which the differentiation response is 1.3% (inactive) and the double positive cells worked out at 1.3%.
As to `N#C/C(=C/c1ccc(N2CCCCC2)o1)C(=O)NCCc1c[nH]c2ccccc12`, the differentiation response was 78.8% (inactive) and the double positive cells was 5.25%.
Consider `CCOC(=O)C(C(=O)OCC)C(C#N)c1ccccc1` (stereo not given), for which the differentiation response is 1% (inactive) and the double positive cells turned out to be 0.7%.
As to `Cc1cc(C)n(C(=O)c2ccc(C)c(S(=O)(=O)N3CCOCC3)c2)n1`, the differentiation response is 1.9% (inactive) and the double positive cells is 1.8%.
On to `CCc1noc(C)c1C(=O)Nc1nc(-c2ccccc2)cs1`, for which the differentiation response is 1.4% (inactive) and the double positive cells came to 1%.
As for `Cc1cccc(-n2c(SCC(=O)Nc3cccc(S(=O)(=O)NC4=NCCCCC4)c3)nc3ccccc3c2=O)c1C`, the differentiation response was 17.3% (inactive) and the double positive cells stood at 0.7%.
Turning to `CCN(CC)CC(=O)c1c[nH]c2ccc(OC)cc12`, the differentiation response is 1.4% (inactive) and the double positive cells came out at 0.9%.
With `O=C(Nc1cccc2ncccc12)c1ccc(-c2ccc(Cl)cc2Cl)o1`, the differentiation response is 4.55% (inactive) and the double positive cells stood at 2.9%.
Take `CCOC(=O)C1=C(CN2CCc3ccccc32)NC(=O)NC1c1cccc([N+](=O)[O-])c1` (stereo not given): the differentiation response is 12.3% (active) and the double positive cells is 8.95%.
For `O=C(Cn1cc(-c2nnnn2-c2ccc(Cl)cc2)c(=O)c2ccccc21)c1ccccc1`, the differentiation response is 3.55% (inactive) and the double positive cells was found to be 2.6%.
As to `CCOC(=O)c1c(-c2ccccc2)oc2ccc(OCC(=O)NN)cc12`, the differentiation response was 2.65% (inactive) and the double positive cells worked out at 0.85%.
Taken in the same sequence, the figures for `COc1ccc(S(=O)(=O)N2CCC(C(=O)N3CCc4ccccc4C3)CC2)cc1OC` were 1% (inactive) and 1%.
For the molecule `Cc1ccc(-n2nc3cc(C)c(NC(=O)c4cccnc4)cc3n2)cc1`, the differentiation response is 5.4% (inactive) and the double positive cells came out at 1.05%.
Regarding `O=C(Nc1cccc(-c2nc3ncccc3o2)c1)c1ccco1`, the differentiation response was 1% (inactive) and the double positive cells was 0.45%.
With `CCOC(=O)CC(=O)CSc1nc(-c2ccccc2)cc(-c2ccc(Cl)cc2)c1C#N`, the differentiation response was 1.35% (inactive) and the double positive cells was 1.15%.
For the molecule `Cn1c2ccccc2c2cc(/C=C(\NC(=O)c3ccccc3)C(=O)NCC(=O)O)ccc21`, the differentiation response was 3.05% (inactive) and the double positive cells was found to be 2.15%.
For `CCCCSc1nc2c(c(=O)n1CC)SC(C)C2` (stereo not given), the differentiation response was 1.7% (inactive) and the double positive cells is 0.9%.
Take `COc1cccc(NC(=O)[C@H](Cc2c[nH]c3ccccc23)NC(=O)[C@@H]2Cc3ccccc3CN2)c1`: the differentiation response was 5% (active) and the double positive cells turned out to be 4.8%.
Consider `CNc1nc(=O)n(C2CCCO2)cc1C` (stereo not given), for which the differentiation response was 2.7% (inactive) and the double positive cells worked out at 1.3%.
Regarding `O[C@H]1C[C@H](c2ccc(Cl)cc2)N(Cc2cccs2)C[C@@H]1n1cc(C2CC2)nn1`, the differentiation response was 18.4% (active) and the double positive cells worked out at 13.1%.
For the molecule `CC(C)CC(COCc1ccc(Cl)cc1)N1CCN(C(=O)c2ccc(C(F)(F)F)cc2)CCC1=O` (stereo not given), the differentiation response was 2.15% (inactive) and the double positive cells is 1.95%.
For `Nc1ccc2nc3c(=O)[nH]c(=S)[nH]c3nc2c1`, the differentiation response was 11.7% (inactive) and the double positive cells was 1.75%.
`COc1ccc2nc(N3CCN(C(=O)c4ccc([N+](=O)[O-])o4)CC3)sc2c1`: the differentiation response is 3.05% (inactive) and the double positive cells is 0%.
In the case of `O=C1c2ccccc2C(=O)N1Cc1cc(-c2ccccc2Cl)no1`, the differentiation response was 2.85% (inactive) and the double positive cells was 1.25%.
With `COc1cc(N=Cc2c(O)[nH]c3ccccc23)cc(OC)c1OC`, the differentiation response was 0% (inactive) and the double positive cells stood at 0%.
Consider `COc1ccc(C(C(=O)NCc2ccccc2)n2c(=O)c(-c3ccccc3)nc3ccccc32)cc1` (stereo not given), for which the differentiation response was 29.1% (inactive) and the double positive cells amounted to 12.2%.
As for `COc1ccc(N(CC(=O)NC2CCCCCCC2)S(=O)(=O)c2c(C)nn(C)c2C)cc1`, the differentiation response is 1.75% (inactive) and the double positive cells amounted to 0.95%.
`CCOc1ccc(C(=O)Nc2ccc(S(=O)(=O)NCC3CCCO3)cc2)cc1OCC` (stereo not given): the differentiation response is 1.5% (inactive) and the double positive cells was found to be 1.2%.
`Cc1nc(C)c(-c2nnc(-c3cccc(S(=O)(=O)N(C)C)c3)o2)cc1C(=O)NN`: the differentiation response is 4.1% (inactive) and the double positive cells was determined as 1.3%.
In the case of `CC(=O)Nc1ccc(S(=O)(=O)Nc2ccc(N3CCCCC3)cc2)cc1`, the differentiation response is 0% (inactive) and the double positive cells was 0%.
The matching figures for `CCN(CC)c1ccc(/C=N/NC(=O)CNC(=O)c2cccs2)cc1`: 1.55% (inactive) and 1.15%.
`CC(C)OC(=O)CN1C(=O)C(=O)c2ccccc21`: the differentiation response was 2.4% (inactive) and the double positive cells is 0.55%.
As to `Cc1cc(C)c(-c2csc(NC(=O)CCCc3nc4ccccc4c(=O)[nH]3)n2)c(C)c1`, the differentiation response was 3.35% (inactive) and the double positive cells stood at 0%.
